An excerpt weighted towards active compounds, which were near 12% of everything screened.
L3MBTL1 block = blocks human L3MBTL1 | 230,000 compounds, 0.66% hits | Q9Y468 | Potency, µM (highest dose often 57.1 µM), for inactives: at the highest dose activity, negative = inhibition, hits mostly inhibitors | AlphaScreen L3MBTL1–H3K9me1 peptide binding | AID 485360; further: on the % scale 0 is the no-effect control and ±100 the full control effect; nearly all actives have a fitted effect of over 60% in size
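L3MBTL1 50 nM + b-AHA-H3(1-15)K9me1 75 nM, 30 min RT; compound added, 30 min RT; streptavidin donor/Ni-chelate acceptor beads 10 ug/mL each final, 30 min RT dark; AlphaScreen read.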
HP1b binding inh = inhibitors of HP1-beta chromodomain binding to methylated histone tails; 390,000 compounds, 0.56% hits; P83916; AlphaScreen HP1-beta / biotin-H3K9me3 peptide binding; Potency, µM (series often up to 114 µM), without a hit: at the top dose activity change, negative = inhibition, hits mostly inhibitors; further: nearly all actives have a fitted effect of over 70% in size
Target sequence (P83916 whole entry, looked up): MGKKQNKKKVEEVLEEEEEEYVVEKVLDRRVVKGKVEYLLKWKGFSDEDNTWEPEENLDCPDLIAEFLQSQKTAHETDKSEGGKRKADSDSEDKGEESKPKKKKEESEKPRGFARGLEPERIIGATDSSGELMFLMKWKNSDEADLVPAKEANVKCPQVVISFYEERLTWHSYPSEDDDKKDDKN
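Compound inhibition of the preformed complex between 50 nM HP1-beta and 50 nM biotinylated H3K9me3 peptide was read by AlphaScreen. Buffer was PBS pH 7.4 with 0.01% Tween-20. Incubations ran 30 min at room temperature, with 10 ug/mL donor/acceptor beads.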
Sfp inh = blocks B. subtilis Sfp PPTase activity; Q9F4F7; Potency, µM, for inactives: largest response in the series, negative = inhibition, hits mostly inhibitors; AID 1490; Biochemical Sfp PPTase activity, qHTS; 310,000 compounds, 3.5% hits;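 further: the enzyme is Sfp with the accession as filed and its product quenches rhodamine fluorescence; 0% = enzyme reaction without inhibitor and -100% = no enzyme wells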
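After 15 min at room temperature with compound, 15 nM Sfp received 5 uM rhodamine-CoA plus 12.5 uM BHQ-2-ybbR (50 mM Hepes pH 7.6, 10 mM MgCl2). Rate came from the fluorescence difference over 30 min, ex 525/em 598 nm.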
BAZ2B inh = inhibitors of human BAZ2B bromodomain; AlphaScreen BAZ2B-H3K14Ac peptide displacement; 360,000 compounds, 4.4% hits; Potency, µM (titrated, usually from 114 µM), for inactives: at the highest dose activity change, negative = inhibition, usual class: inhibitors; AID 504333; further: on the % scale 0 is the no-effect control and ±100 the full control effect; nearly all actives have a fitted effect of over 60% in size
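In this displacement format the biotinylated H3(5-23) peptide acetylated at Lys14 serves as ligand at 50 nM, with BAZ2B at 50 nM in PBS pH 7.4 containing 0.01% Tween-20. Donor and acceptor beads are 10 ug/mL final.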
JMJD2A Tudor = inhibitors of human JMJD2A Tudor domain | AID 504339 | 390,000 compounds, 4.4% hits | Potency, µM (doses to about 114 µM), without a hit: top-dose activity change, negative = inhibition, hits mostly inhibitors | AlphaScreen JMJD2A-Tudor / H3K4me3 peptide binding; further: on the % scale 0 is the no-effect control and ±100 the full control effect; nearly all actives have a fitted effect of over 50% in size
G9a inh = G9a (human) methyltransferase inhibition. Q96KQ7. G9a H3K9 monomethylation, AlphaScreen, 2 h. Potency, µM (top dose mostly 102 µM), for inactives: top-dose activity, negative = inhibition, actives largely listed as inhibitors. 350,000 compounds, 8.8% hits. AID 504332; further: on the % scale 0 is the no-effect control and ±100 the full control effect; nearly all actives have a fitted effect of over 75% in size
Target sequence (Q96KQ7 913-1193 limits assumed): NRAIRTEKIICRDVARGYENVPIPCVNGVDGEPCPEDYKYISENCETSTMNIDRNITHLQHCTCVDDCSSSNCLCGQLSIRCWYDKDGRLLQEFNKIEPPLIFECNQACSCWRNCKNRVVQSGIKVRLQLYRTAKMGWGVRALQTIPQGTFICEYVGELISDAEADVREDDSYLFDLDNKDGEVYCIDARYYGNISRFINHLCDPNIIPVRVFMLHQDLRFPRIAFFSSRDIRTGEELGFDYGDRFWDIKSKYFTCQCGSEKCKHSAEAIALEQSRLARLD
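Methyltransferase reactions run at room temperature for 2 h (20 nM enzyme, 500 nM biotin-H3K9 peptide, 20 uM SAM) after a 15 min compound preincubation; product detected by AlphaScreen beads and anti-H3K9me1 antibody.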
* hit, by the source's call; u = inconclusive; x = no result shown; ! = a repeat was not active; [ ] = dose if it differs, or a comment. The call rests on the fitted dose curve; in most records, active means well fitted curve in the direction sought with a large enough effect; inconclusive means small, poorly fitted or top-dose-only effect, or another doubt; inactive means no such curve, though single readings can be large; an effect the other way counts as inactive or inconclusive. Potency means the concentration at half of the fitted maximal effect.

SMILES	L3MBTL1 block	HP1b binding inh	Sfp inh	BAZ2B inh	JMJD2A Tudor	G9a inh
O=C(Cn1cc(SCc2c(F)cccc2Cl)c2ccccc21)N1CCCCC1	x	42%	x	-6%	13%	-2%[59 µM]
O=S(=O)(Nc1ccccc1F)c1cccc(NC(=S)NCCN2CCOCC2)c1	-2%	u	x	x	40µM*	x
NC(=O)C1CN(S(=O)(=O)c2ccc(Cl)cc2F)c2ccccc2O1 (centres undefined)	x	7%	11%	-2%	-10%	79µM*
CCCCCCCCCn1ccc(=N)cc1	3%	22%	-24%	5%	-10%	5%
O=C(Cc1ccc(Cl)cc1)N/N=C/c1cccc(O)c1	-11%	26%	14%	0%	-20%	44%
CC(NCC(O)COc1ccccc1)C1COc2ccccc2O1 (centres undefined)	x	23%	8%	-17%	-7%	-11%
O=C(COc1cccc(C(F)(F)F)c1)N1CCN(c2ccccc2O)CC1	x	8%	18%	u	-17%	-82%[59 µM]
Cc1nc(-c2ccc(S(=O)(=O)N3CCN(c4ccccc4)CC3)cc2)co1	x	26%	13%	-14%[57.1 µM]	-7%	-5%
Cc1ccc(S(=O)(=O)N2CCC(c3ccncc3)CC2)c(C)c1	x	13%	x	-16%	-14%	-6%[59 µM]
COc1ccc(C[C@H]2CN3C(=NC[C@@H]3Cc3ccc(O)cc3)N2CCNC(=O)c2ccc(C)c(Br)c2)cc1	-1%	-12%	-19%	u	u	u
CCn1c(SCC(=O)NC(C)(C)C)nnc1-c1ccoc1C	4%	32%	12%	6%	-4%	-6%[59 µM]
CN1CCC(Nc2ncc3ncnc(Nc4ccc(F)c(Cl)c4)c3n2)CC1	x	x	-24%	x	x	u
O=C(CSc1nc2ccsc2c(=O)n1-c1ccc(Br)cc1)NCc1ccccc1	x	15%	x	-26%	-21%	-7%[59 µM]
O=c1[nH]c(N/N=C/c2cc3c(cc2[N+](=O)[O-])OCO3)nc2ccccc12	-2%	48%	u	-36%	-7%	18µM*
O=C(Cc1c(F)cccc1Cl)NNC(=O)c1ccccc1Cl	7%	30%	x	-1%	-9%	5%[12.7 µM]
NC(Cc1ccc2nsnc2c1)C(=O)O (centres undefined)	x	-9%	x	x	2.2µM*	x
CCc1cc(C(=O)N/N=C/c2ccc(O)cc2O)c2ccccc2n1	x	35%	23%	45µM*	79µM*	13%
CC1=NN(c2ccc(Br)cc2)C(=O)/C1=C/c1ccc(-c2ccccc2C(=O)O)o1	-16%	u	5%	35µM*	32µM*	35µM*
COc1ccc(CC(=O)Nc2ccc(C(C)=O)cc2)cc1	1%	44%	50µM*	u	-10%	11%[12.7 µM]
COc1ccc(CC(=O)OCC(=O)c2ccc(F)cc2)cc1	4%	86%	x	x	32%	x
COc1cc(/C=N/NC(=O)C(N)=O)ccc1OC(=O)c1cccs1	3%	48%	7%	-7%	-12%	29%
CCC1CN(C(=O)N2CCC(C(=O)NCc3cc(OC)ccc3OC)CC2)c2ccccc2O1 (centres undefined)	x	28%	x	-30%	-18%	-27%[59 µM]
O=C(C1=C(O)C(=O)N(c2ncccn2)C1c1cccc(Cl)c1)c1ccco1 (centres undefined)	x	28%	56µM*	u	-27%	18µM*
Cc1ccc2oc(C(=O)NCCCN3CCOCC3)c(C)c2c1	x	37%	3%	-2%	-7%	39%
Cc1cc(C(=O)O)c(=O)[nH]c1C	5%	-5%	13%	u	22µM*	71µM*
SMILES	L3MBTL1 block	HP1b binding inh	Sfp inh	BAZ2B inh	JMJD2A Tudor	G9a inh
CCC(C(=O)NCc1ccc(F)cc1)n1nc(C)n2c(cc3occc32)c1=O (centres undefined)	x	44%	10%	-10%	-9%	-12%
O=C(C1Cc2ccccc2CN1C(=O)c1ccccc1)N1CCN(c2ccccc2)CC1 (centres undefined)	u	-29%	5%	71µM*	u	x
CC(C)c1ccc(Nc2nc(CC(=O)O)cs2)cc1	x	-13%	-7%	-29%	-32%	40µM*
COC(=O)C1=C(C)NC(C)=C(C(=O)O[C@@H]2CCCN(Cc3ccccc3)C2)[C@@H]1c1cccc([N+](=O)[O-])c1	x	u	x	x	45µM*	x
Cc1cc(C)c(C)c(OCCOCCN2CCN(C)CC2)c1	-9%	4%	1%	u	-21%	u
O=C(NC1CCCCC1)C(=S)N1CCOCC1	-2%	-2%	50µM*	-7%	-3%	u
CC(Oc1cccc2cccnc12)C(=O)N/N=C/c1ccccc1 (centres undefined)	x	14%	13%	8%	-4%	5%
COc1ccc(NC(C)=O)cc1NC(C)C(=O)Nc1ccc(F)cc1 (centres undefined)	x	38%	14%	-7%	-10%	-17%[12.7 µM]
Cc1ccc(NC(=O)C(=Cc2ccc(C(=O)O)cc2)C(=O)Nc2ccc(C)cc2C)c(C)c1	0%	25%	-5%	-18%	-11%	7%[12.7 µM]
O=C(O)CCN1C(=O)/C(=C\c2ccncc2)SC1=S	7%	33%	u	-23%	-1%	56µM*
COc1ccc(/C(O)=C2\C(=O)C(=O)N(c3cc(C)on3)C2c2cccc(OC)c2OC)cc1C (centres undefined)	2%	40%	17%	u	-4%	50µM*
CCCn1c(N)c(C(=O)COC(=O)CNC(=O)c2ccccc2OCC)c(=O)[nH]c1=O	-1%	7%	x	5%	0%	-9%[59 µM]
NS(=O)(=O)c1ccc(CNC(=O)c2csc3c2CCCC3)cc1	1%	15%	3%	-13%	-3%	20µM*
CC(=O)N1[C@H](C)C=C[C@]1(Cc1ccccc1)C(=O)NCc1cc(F)cc(C(F)(F)F)c1	7%	34%	6%	4%	-15%	u
O=C(CCN1CCc2ccccc21)c1ccc2c(c1)OCCO2	-1%	-43%	u	50µM*	u	u
Cc1nc(NC(=O)CN2CCOCC2)sc1C(=O)N(C)C	4%	18%	5%	-20%	16µM*	u
Cc1cccc(NC(=O)/C(C#N)=C\c2cn(CC(=O)O)c3ccccc23)c1	-6%	31%	10%	u	-7%	40µM*
CCN(CC)c1cc(C)c2cc(NC(=O)c3ccc(Br)o3)ccc2n1	-17%	-26%	u	u	u	56µM*
Cn1c(/C(C#N)=C/c2cccc(O)c2)nc2ccccc21	-8%	u	14%	-19%	22µM*	-24%
CC(NC(=O)COC(=O)c1ccc2c(=O)n3c(nc2c1)CCCCC3)c1ccccc1 (centres undefined)	1%	36%	x	-3%	-21%	u
CCOC(=O)c1c(C)oc2cc(Br)c(O)c(Br)c12	-8%	23%	-1%	8%	-20%	6.3µM*
